Test results reported in PubChem BioAssay (EPA / NIEHS).
More than one record can exist for a structure, and the calls need not agree. Calls of active or inactive are those of the source. The calls were made as follows: active = hit-call score of the fitted dose curve at least 0.9, where 1 is the maximum; inactive = score below 0.9.

read-out: Thyroid Hormone Responsive (THRSP), THRSP (gene 7069); assay: LTEA_HepaRG_THRSP: Life Technologies and Expression Analysis (LTEA) Assay for Thyroid Hormone Responsive (THRSP) using HepaRG (AID 2283536); settings: mRNA level, 48 h; actives raise or lower the signal
Procedure: LTEA_HepaRG is a cell based, multiplexed-readout assay that uses HepaRG, a human liver cell line, with measurements taken at 48 hours after chemical dosing on a 96-well plate.LTEA_HepaRG_THRSP is one of 102 assay component(s) measured in the LTEA HepaRG cell culture assay. It is a marker of NR mediated metabolism.Data from the assay component LTEA_HepaRG_THRSP was analyzed into 1 endpoint. This assay endpoint, LTEA_HepaRG_THRSP, was analyzed with bidirectional fitting relative to DMSO as the negative control and baseline of activity. Using a type of inducible reporter, measures of mRNA induction for gain or loss-of-signal activity can be used to understand regulation of transcription factor activity. To generalize the intended target to other relatable targets, this assay endpoint is annotated to the growth factor intended target family, where the subfamily is NR mediated metabolism.
A total of 1060 chemcials from the ToxCast library were tested in eight-point concentration-response experiments. Cell culture and cytotoxicity assays were conducted at Thermo Fisher Scientific's Custom Services facility (Madison, WI). A single lot of human HepaRG cells (Thermo Fisher Scientific, Frederick, MD) was used for the cell culture experiments. 96-well format collagen type I coated plates of human HepaRG cells were prepared using established methods. Briefly, cryopreserved HepaRG cells were thawed, plated at a density of approximately 100,000 cells/well in HepaRG Thaw, Plate, and General Purpose media (HPRG770, Thermo Fisher Scientific), and incubated for 48 hours. 0.5% DMSO was selected as vehicle control to balance the requisite need of DMSO in HepaRG cultures to maintain differentiation (for example, baseline metabolism, proportions of hepatocytes vs. cholangiocytes), while enabling further hepatic receptor pathway activation (for example, PXR and CAR) in response to chemical exposure. 48 hours after plating, the culture medium was replaced with HepaRG Serum-Free Incudtion Media. Cells were exposed to each test chemical in duplicate and maintained in CO2 incubators for another 48 hours. Chemical plates were thawed to room temperature and 200x concentrations of treatment groups were prepared. 8-point conentration-reponse curves were made with the highest exposure at 100 uM, followed by half-log dilutions, all in 0.5% DMSO. Each test plate contained variouse controls, induction positive controls (1mM phenobarbital), cytotoxicity positive controls ([…] aflatoxin B1), vehicle controls (0.5% DMSO), and total lysis controls (0.5% DMSO). Cell morphology images were taken using an Essen IncuCyte FLR automated microscope, with six 96-well plates imaged in about 24 minutes. Images were captured and exported and JPEG files. Spent culture media was transfered to black-well plates for the LDH assay, and remaining media was sorted at -80 C for later use. Cells were treated with RLT buffer and frozen until shipped for gene expression analysis. Total RNA was isolated from the cell suspension in 75 uL of Buffer RLT (Qiagen, Germantown, MD 20874) by Quintiles/Expression Analysis (Durham, NC) using a custom isolation procedure. Total RNA from each plate well was transferred to a preamplification plate. Fluidigm's 96.96 Dynamic ArrayTM (Fluidigm, Amsterdam, the Netherlands) technology was used for gene expression analyses by quantitative reverse transcription polymerase chain reaction (qRT-PCR, performed by Quintiles/Expression Analysis, Durham, NC)89. Standard TaqManTM Assays (Applied Biosystems/ThermoFisher Scientific, Foster City, CA) were used to assess the expression of 93 genes selected based on their selectivity and sensitivity to important hepatic receptors known to be modulated by environmental chemicals; importance in human hepatocyte functionality; and hepatotoxicity. […]

Compound	AC50	outcome
O=C(Nc1ccc2[nH]ccc2c1)c1cc2cc(F)ccc2n1Cc1cccc(F)c1	28.3 µM (active)	–
CC12CC1(C)C(=O)N(c1cc(Cl)cc(Cl)c1)C2=O (configuration not stated)	–	inactive
Oc1cccc2cccnc12	–	inactive
O=C(O)C(Cl)(Cl)Cl	–	inactive
O=C(O)C(F)(F)C(F)(F)C(F)(F)C(F)(F)C(F)(F)C(F)(F)F	–	inactive
O=[N+]([O-])c1ccc(O)c([N+](=O)[O-])c1	9.32 µM (active)	–
CC(C)(OO)c1ccccc1	–	inactive
CCCCCCCCc1ccc(O)cc1	–	inactive
C=C(C)C(=O)[O][Sn]([CH2]CCC)([CH2]CCC)[CH2]CCC	0.381 µM (active)	–
ClC1(Cl)C2(Cl)C3(Cl)C4(Cl)C(Cl)(Cl)C5(Cl)C3(Cl)C1(Cl)C5(Cl)C24Cl (configuration not stated)	–	inactive
CC(C)(c1ccccc1)c1ccc(O)c(C(C)(C)c2ccccc2)c1	12.7 µM (active)	–
CC(C)(C)CC(C)(C)c1ccc(O)cc1	–	inactive
C[C@]12CCC(=O)C[C@@H]1CC[C@@H]1[C@@H]2CC[C@]2(C)[C@@H](O)CC[C@@H]12	–	inactive
CC(C)(C)c1cc(O)ccc1O	–	inactive
CCC(=O)C(CC(C)N(C)C)(c1ccccc1)c1ccccc1 (configuration not stated)	17.8 µM (active)	–
Cc1ccccc1N	–	inactive

Compound	AC50	outcome
CCOP(=S)(OCC)SCSP(=S)(OCC)OCC	50 µM (active)	–
COc1cc(-c2ccc(N)c(OC)c2)ccc1N	42.9 µM (active)	inactive
C[C@@H]1C[C@@H]([C@H](O)CC2CC(=O)NC(=O)C2)C(=O)[C@@H](C)C1	7.51 µM (active)	–
O=C1C2(Cl)C3(Cl)C4(Cl)C(Cl)(Cl)C5(Cl)C3(Cl)C1(Cl)C5(Cl)C24Cl (configuration not stated)	9.2 µM (active)	–
ClCC(Cl)CCl	–	inactive
CCOP(=S)(OCC)Oc1nc(Cl)c(Cl)cc1Cl	–	inactive
NC(=O)O	–	inactive
CN(C)N=O	–	inactive
O=C(O)C(F)(F)C(F)(F)C(F)(F)C(F)(F)C(F)(F)C(F)(F)C(F)(F)C(F)(F)C(F)(F)C(F)(F)F	–	inactive
O=c1[nH]c(=O)[nH]c(=O)[nH]1	–	inactive
C=CC(=O)OCCCCCC(C)C	–	inactive
Cn1sc(Cl)cc1=O	–	inactive
CC(=O)[O][Hg][c]1ccccc1	2.11 µM (active)	–
CCC(C)(C)c1ccc(O)c(C(C)(C)CC)c1	–	inactive
CCN1CCC2(CC1)COc1cc3c(cc12)N(C(=O)c1ccc(-c2ccc(-c4nnc(C)o4)cc2C)cc1)CC3	46.8 µM (active)	–
